Measured values published in PubChem BioAssay AID602379 (National Center for Advancing Translational Sciences (NCATS), 2012).
Active and inactive are the calls of the source. Calls follow the shape of the dose curve; as a rule, active = well fitted curve in the direction sought with a large enough effect; inactive = no such curve, though single readings can be large or run the other way.

Biological target: Pyruvate kinase PKLR (Homo sapiens) (UniProt P30613)
Test: qHTS for Activators of Human Muscle Isoform Pyruvate Kinase: Extended Characterization against Liver Pyruvate Kinase
Conditions: purified hPK-L, ATP via Kinase-Glo luminescence, 1 h; series mostly up to 57.3 µM
Description: Human pyruvate kinase liver (hPK-L) enzyme was supplied as a highly purified (>95% pure) preparation from Harvard Medical School and assayed for its ability to generate ATP from ADP using phosphoenolpyruvate (PEP) as a substrate. ATP generation was detected in a coupled reaction by luciferase-mediated luminescence, an ATP-dependent process. Pyruvate kinase substrates, PEP and ADP, were present in the assay at Km and approximately 10-fold below Km respectively. The enzyme was assayed at an intermediate level of activity to screen for both inhibitors and activators. NIH Chemical Genomics Center [NCGC] NIH Molecular Libraries Probe Centers Network [MLPCN] MLPCN Grant: MH085679 Assay Submitter (PI): Matthew G. Vander Heiden, Harvard Medical School
Three uL of substrate mix (at r.t.) in assay buffer (50 mM Imidazole pH7.2, 50 mM KCl, 7 mM MgCl2, 0.01% Tween 20, 0.05% BSA) was dispensed into white solid bottom 1,536 well microtiter plates so that the final concentrations of substrates in the assay were 0.1 mM ADP and 0.5 mM PEP. 23 nL of compound were delivered by a pin tool and 1 uL of enzyme mix (final concentration of 0.1 nM) in assay buffer (4 degree Celsius) was added. Plates were incubated at room temperature for 1 hour. Two uL of detection mix (Kinase-Glo, Promega; at 4 degree Celsius protected from light) was added and luminescence read by a ViewLux (Perkin Elmer) at 1 second exposure/plate. Data were normalized to the uninhibited (row 31). Additionally, a no enzyme and 5-fold enzyme control was dispensed in row 32, split equally between the two conditions.

Sequence of Pyruvate kinase PKLR (Homo sapiens) (P30613 whole entry, looked up, canonical isoform): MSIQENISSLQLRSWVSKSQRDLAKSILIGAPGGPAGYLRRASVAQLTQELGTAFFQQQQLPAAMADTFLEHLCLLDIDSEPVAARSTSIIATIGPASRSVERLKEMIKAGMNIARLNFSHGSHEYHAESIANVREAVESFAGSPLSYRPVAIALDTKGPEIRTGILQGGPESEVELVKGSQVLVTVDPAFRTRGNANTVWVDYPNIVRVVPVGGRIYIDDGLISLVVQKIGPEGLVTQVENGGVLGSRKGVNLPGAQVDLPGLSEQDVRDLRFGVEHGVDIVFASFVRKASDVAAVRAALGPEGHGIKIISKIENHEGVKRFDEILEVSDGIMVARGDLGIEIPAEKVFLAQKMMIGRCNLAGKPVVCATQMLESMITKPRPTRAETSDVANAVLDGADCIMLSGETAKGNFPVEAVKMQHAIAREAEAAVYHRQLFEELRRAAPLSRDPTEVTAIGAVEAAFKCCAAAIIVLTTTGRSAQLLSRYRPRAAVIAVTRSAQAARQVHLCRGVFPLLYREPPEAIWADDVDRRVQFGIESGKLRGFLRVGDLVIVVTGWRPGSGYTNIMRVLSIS

outcome, inactive:
Cc1cc2c(s1)c1cnn(Cc3cc(F)c(F)cc3F)c(=O)c1n2C
Cc1cc2c(s1)c1cnn(Cc3c(Cl)ccc(C)c3F)c(=O)c1n2C
Cc1cc2c(s1)c1cnn(Cc3cc(F)ccc3F)c(=O)c1n2C
Cc1cc2c(s1)c1cnn(Cc3ccc(F)cc3F)c(=O)c1n2C
COc1cccc(Cn2ncc3c4sc(S(C)=O)cc4n(C)c3c2=O)c1 (stereo not given)
